# Hits are enriched below; roughly 2.2% of the tested compounds scored in any of these assays.
# TDP-43 yeast inh: qHTS of TDP-43 Inhibitors; TDP-43 expressing yeast growth rescue, BacTiter-Glo, 24 h; Potency, µM (top dose mostly 46.1 µM), without a hit: top-dose growth rescue (activation), most hits filed as activators; 410,000 tested, 1.8% active; AID 652104, 2013; note: % of control where 0% means no effect; nearly all actives have a fitted effect of over 50% in size
#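 Yeast expressing TDP-43 (pregrown in raffinose, seeded at OD600=0.02 in galactose medium) exposed to compounds 24 hr at 30 deg C. Growth read by BacTiter-Glo luminescence; rescue of toxicity appears as increased signal.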
# aSyn yeast inh: qHTS of alpha-syn Inhibitors. Yeast expressing alpha-synuclein, growth rescue, BacTiter-Glo, 24 h. Potency, µM (doses to about 46.1 µM), without a hit: at the top dose growth rescue (activation), most hits filed as activators. 370,000 tested, 0.14% active. AID 652106, 2013; note: % of control where 0% means no effect; nearly all actives have a fitted effect of over 65% in size
#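 Rescue of yeast growth: cells expressing toxic alpha-synuclein, induced in galactose at OD600 0.02, incubated with compound 24 h at 30 C. ATP luminescence quantified growth; inhibitors of toxicity appear as activators.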
# Mito fusion act: qHTS Assay for Small Molecule Inhibitors of Mitochondrial Division or Activators of Mitochondrial Fusion. S. cerevisiae fusion-defective mutant growth rescue, CellTiterGlo 48 h. Potency, µM (series often up to 46.1 µM), for the others: at the top dose growth rescue (activation), actives largely listed as activators. 320,000 tested, 0.23% active; note: % of control where 0% means no effect; nearly all actives have a fitted effect of over 45% in size
#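 Luminescent cell viability in 1536-well qHTS format served as the measure of rescued growth in ts fusion-mutant S. cerevisiae cultured on non-fermentable YPEG for 48 hours at 37C.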
# FUS yeast rescue: qHTS for Suppressors of FUS Proteinopathy: Primary screen using FUS-linked yeast assay | Potency, µM (top dose mostly 76.6 µM), most hits filed as activators | 390,000 tested, 0.24% active | S. cerevisiae FUS-expressing, growth rescue, OD600, 24 h;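 note: plate controls were DMSO vehicle for no effect and reference control for full effect; nearly all actives have a fitted effect of over 55% in size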
#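 Yeast FUS proteinopathy model; galactose-induced FUS (2%), starting OD 0.005. Cpds in dilution series, 24hr, 30C, 99% humidity. Abs 600 nm growth. Pos ctrl CP55940 (top 92uM final); neg ctrl DMSO.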
# Abeta rescue: qHTS for compounds that reverse cellular toxicity of Amyloid beta (A-beta) peptide in yeast: Primary Screen; 410,000 tested, 0.063% active; yeast expressing A-beta42, growth rescue, OD600, 48 h; response scale: 0% DMSO, 100% iron-clioquinol control; Potency, µM (doses to about 46.1 µM), hits mostly activators; note: nearly all actives have a fitted effect of over 55% in size
#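 Yeast growth medium received pinned compounds, then yeast cells expressing toxic A-beta were added; plates incubated at 30 C for 48 hr. Growth read as absorbance at 600 nm, normalized to DMSO and equimolar FeCl3 plus clioquinol controls.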
# * = called active by the depositor; i = inactive; ? = inconclusive; . = no result shown; [ ] = remark or other dose. Calls come from the whole dose curve; as a rule, active = well fitted curve in the direction sought with a large enough effect; inconclusive = small, poorly fitted or top-dose-only effect, or another doubt; inactive = no such curve, though single readings can be large; an effect the other way counts as inactive or inconclusive. Potency is the fitted concentration of half-maximal effect.
SMILES,TDP-43 yeast inh,aSyn yeast inh,Mito fusion act,FUS yeast rescue,Abeta rescue
CCOC(=O)c1sc2nc3c(cc2c1N)COC(C)(C)C3,11.0%,-4.4%,5.1%,i,i
CC(C)NC(=O)C1CCC(Cn2c(=O)c3sccc3n(CC(=O)Nc3ccccc3)c2=O)CC1 (configuration not stated),11.7%,.,.,i,i
CSc1ccc(CCNC(=O)c2cc3n(n2)CCCN(Cc2ccc(C)cc2)C3=O)cc1,0.0%,.,.,i,i
CC(=O)Nc1ccc(NC(=S)NC(=O)C2CC2)cc1,-17.5%,-7.7%,-1.2%,i,i
CCC1(C(=O)c2ccc(Cl)cc2)C2c3ccccc3OC(=O)C21C(=O)Nc1ccccc1 (configuration not stated),1.8%,14.1µM*,-1.8%,.,i
COc1ccccc1C(=O)Nc1cc(-c2cccc(Br)c2)nn1-c1ccccc1,7.0%,.,.,i,i
CCc1ccccc1NC(=O)C(=O)NCCc1sc(-c2cccc(F)c2)nc1C,0.0%,.,.,i,i
COC(=O)[C@H](CC(C)C)NC(=O)Cn1cnc2c(OCc3ccccc3)ncnc21,24.0%,3.4%,.,i,i
CC12CN3CC(C)(CN(C1)C3c1ccc([N+](=O)[O-])o1)C2 (configuration not stated),11.2µM*,-58.1%,-1.3%,i,i
Brc1ccc(-c2csc(-c3ccncc3)n2)cc1,11.2µM*,0.6%,-7.5%,.,i
CC(=O)c1cnc2nc(SCc3ccc(C)cc3)nn2c1C,4.3%,0.4%,7.3%,i,i
COc1ccc(C(O)c2nc(-c3cc(F)cc(F)c3)cs2)cc1 (configuration not stated),35.5µM*,?,.,i,?
Cc1ccc(Sc2ccc([N+](=O)[O-])cc2[N+](=O)[O-])nc1,?,0.3%,-0.2%,i,i
C/C(=N\O)c1c(O)cc(-c2ccccc2)n(-c2ccccc2)c1=O,-3.0%,-7.9%,2.3%,?,i
CC1(C)Cc2c(c(N3CCOCC3)nc3snc(N)c23)CO1,-3.2%,2.4%,6.6%,i,i
COc1ccccc1NC(=O)CSCc1cc(=O)c2cccc(Cl)c2[nH]1,10.4%,.,.,i,i
C[N+](C)(CCCCCI)c1ccc(/C=C/c2nc3ccccc3s2)cc1,.,-56.7%,.,.,.
Cc1ccccc1Cn1c(C)c(C(=O)N(C)Cc2ccc(F)cc2)sc1=O,11.9%,14.8%,.,i,i
COc1ccc(C2=CC(=O)C[C@H](c3ccc4c(c3)OCO4)C2)cc1,11.2µM*,-0.3%,?,i,i
O=C(Nc1nnc(-c2ccc3c(c2)CCCC3)o1)c1ccccc1Cl,10µM*,?,23.9%,i,i
CC(=O)Nc1cc(-c2ccc(F)cc2)cn2c(-c3ccc(F)c(Cl)c3)cnc12,20µM*,-15.1%,.,i,i
Nc1cc(N2CCCCC2)c([N+](=O)[O-])cc1Cl,?,12.6%,5.1%,.,i
Cc1cscc1-c1ccc(C(=O)Nc2c(C)cccc2C)o1,14.1µM*,28.7%,.,i,i
COc1ccccc1CNC(=O)CSc1ncc2c(n1)-c1cc(Cl)ccc1N(Cc1ccccc1)S2(=O)=O,27.8%,.,.,i,i
O=C(COC(=O)/C=C/c1ccc(F)cc1)NCC1CCCO1 (configuration not stated),21.6%,3.0%,.,i,i
SMILES,TDP-43 yeast inh,aSyn yeast inh,Mito fusion act,FUS yeast rescue,Abeta rescue
CCOC(=O)c1ccccc1NC(=O)CSc1nc2ncccc2o1,17.0%,.,.,i,i
O=C(CC1N=C2c3ccccc3N=C(SCC(=O)Nc3ccc(F)cc3)N2C1=O)NCc1ccco1 (configuration not stated),22.7%,.,.,i,?
Cc1cc(Nc2ccccc2)n(-c2nc3ccccc3[nH]2)n1,15.8µM*,10.1%,9.0%,i,i
C=CCN=Cc1sc2ccc(OCC)cc2c1O,.,.,0.3%,.,.
COc1cc(OC)c(/C=C/c2nc3ccccc3o2)c(OC)c1,.,1.7%,.,.,.
Cc1cccc(C)c1NC(=O)Cn1cc(C(=O)c2ccco2)c2ccccc21,12.6%,.,.,i,i
COc1ccc(NS(=O)(=O)c2ccc3oc(SCc4ccc(F)cc4)nc3c2)cc1,-12.9%,-0.9%,15.8µM*,i,i
COc1ccccc1Nc1nc(-c2cccc([N+](=O)[O-])c2)cs1,22.4µM*,-20.1%,13.3%,i,i
CC1CCCCC12NC(=O)N(CC(=O)Nc1ccccc1F)C2=O (configuration not stated),-13.8%,-4.8%,4.2%,i,i
COc1ccc(NC(=O)c2cc(-c3cc(Cl)ccc3OC)n[nH]2)cc1OC,0.0%,-2.0%,.,i,i
Cc1ccc(NC(=O)c2cc(C(C)(C)C)nn2Cc2ccccc2)cc1,26.5%,-15.2%,2.1%,i,i
COc1ccc(Cl)cc1NC(=O)C1CCN(S(=O)(=O)c2ccc3c(c2)CC(C)N3C(C)=O)CC1 (configuration not stated),0.4%,.,.,i,i
O=C(C1CCCCC1)N1CCN=C1SCc1cccc([N+](=O)[O-])c1,17.8µM*,-13.8%,-2.0%,i,i
Cc1cccc(OCc2cc(=O)n3c4c(sc3n2)CCCC4)c1C,4.7%,.,.,i,i
Cc1cccc(NC(=O)C2C3C=CC(C4CC34)C2C(=O)O)c1 (configuration not stated),?,9.1%,4.7%,i,i
COc1cccc(CNC(=O)c2nn(C)c3c2CSc2ccccc2-3)c1,17.8µM*,.,.,?,i
Cc1ccc2nc(-c3ccc(C)c(NC(=O)COc4ccccc4Cl)c3)oc2c1,.,-5.3%,.,.,.
COc1ccccc1NC(=O)Cn1nc(-c2ccc(C)cc2)c2c(c1=O)CCCC2,31.6µM*,.,.,i,i
Cc1nc2ccc(NS(=O)(=O)c3ccc(C)c(C)c3)cc2s1,27.1%,18.7%,-6.7%,i,i
CCCn1ncc2c(Nc3ccc(C)c(C)c3)ncnc21,11.2µM*,-11.6%,-10.8%,i,i
Cc1cc(Br)c2c(c1)[C@](O)(c1cn(C)c3ccccc13)C(=O)N2C,22.4µM*,0.0%,.,i,?
C#CCSc1nncn1C(=O)/C=C/c1ccccc1,-16.2%,12.6µM*,1.4%,i,i
Cc1cc(N2CCOCC2)n2ncc(-c3ccc(Cl)cc3)c2n1,18.4%,-0.7%,-3.2%,i,i
CCNC(=S)NN=C1c2ccccc2-c2ccccc21,12.6µM*,-5.2%,-0.7%,i,i
